This note sets out measurements from PubChem BioAssay (NCATS).

Results filed as inconclusive are left out. A call without a number means that no potency is given here. Unmarked numbers belong to inactive results. Active and inactive are the calls of the source. Calls come from the whole dose curve; as a rule, active = well fitted inhibition curve with a large enough effect; inconclusive = small, poorly fitted or top-dose-only effect; inactive = flat fitted curve, though single readings scatter. Numbered stars: 1 amine (or outer) side, 2 acyl side, 3 side chain; on linkers, the order of the positions; unused ones are H or OH. Bridge positions count the residues as written; N and C are the ends. Square brackets hold non-standard residues; d marks the D form. Peptide text beside a SMILES is read from it. I, II: the chains in the order shown. Actinocin(9to1) = Cc1c2oc3c(C)ccc(C(=O)[*:1])c3nc-2c(C(=O)[*:2])c(N)c1=O; NMeV = CN[C@H](C(=O)O)C(C)C; Sar = CNCC(=O)O
Potency is the fitted concentration of half-maximal effect.

Chain of Glutathione peroxidase 1 (Homo sapiens) (P07203 whole entry, looked up): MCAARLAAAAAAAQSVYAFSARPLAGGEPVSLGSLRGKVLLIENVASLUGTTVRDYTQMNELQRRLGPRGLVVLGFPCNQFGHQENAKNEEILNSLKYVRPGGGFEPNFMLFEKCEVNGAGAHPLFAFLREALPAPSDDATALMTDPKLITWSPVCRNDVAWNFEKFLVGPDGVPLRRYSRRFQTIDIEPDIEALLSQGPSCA

This assay addresses Glutathione peroxidase 1 (Homo sapiens) (UniProt P07203). The assay can be described thus: Primary qHTS Assay for Inhibitors of Recombinant Selenoprotein Glutathione Peroxidase 1 (GPX1) (AID 1845191). Note: nearly all actives have a fitted effect of over 65% in size. To be noted: recombinant GPX1, GR-coupled NADPH fluorescence, 15 min; series mostly up to 48.8 µM; activity, negative = inhibition: at the top concentration. A digest of the protocol: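 Recombinant GPX1 (10 nM final) was preincubated with compound for 30 min at room temperature, then reacted with 1 mM GSH, 0.5 mM CHP, 0.5 mM NADPH and 100 nM glutathione reductase; NADPH fluorescence (340/450 nm) was read at 0 and 15 min.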
For orientation: In qHTS, concentration-response curves come from the screen itself.
For the molecule `CC(=O)OCC(=O)[C@@]1(OC(C)=O)[C@@H](C)C[C@H]2[C@@H]3C[C@H](F)C4=CC(=O)C=C[C@]4(C)[C@@]3(F)[C@@H](O)C[C@@]21C`, the result was inactive. On to `C[C@@H](CN(C)C)CN1c2ccccc2Sc2ccccc21`, for which the “activity, negative = inhibition” value was -12.1%. With `OC[C@H]1O[C@@H](n2cnc3c(=S)nc[nH]c32)[C@H](O)[C@@H]1O`, the “activity, negative = inhibition” value is 2.42%.

Consider `COc1ccc(CCN2CCC(Nc3nc4ccccc4n3Cc3ccc(F)cc3)CC2)cc1`, for which the “activity, negative = inhibition” value is -28.1%. As for `CCCCOc1ccc(OCCCN2CCOCC2)cc1`, the result was inactive. Regarding `CC(=O)Nc1c(I)cc(I)c(C(=O)O)c1I`, the “activity, negative = inhibition” value is -11.7%.

On to `O=C1c2ccccc2C(=O)C1c1ccccc1`, for which the “activity, negative = inhibition” value was 4.98%. For `CC(O)(P(=O)(O)O)P(=O)(O)O`, the “activity, negative = inhibition” value was 0.531%. As for `CC(C)N=C(N)/N=C(\N)Nc1ccc(Cl)cc1`, the result was inactive. As for `CCCCC(=O)O[C@]1(C(=O)CO)CC[C@H]2[C@@H]3CCC4=CC(=O)CC[C@]4(C)[C@H]3[C@@H](O)C[C@@]21C`, the result was inactive. On to `Cc1ccnc(NS(=O)(=O)c2ccc(N)cc2)n1`, for which the result was inactive. Regarding `COc1cccc(CCc2ccccc2OCC(CN(C)C)OC(=O)CCC(=O)O)c1` (stereo not drawn), the “activity, negative = inhibition” value was -4.56%. Take `NC(=O)c1cc[n+](CC2=C(C(=O)[O-])N3C(=O)[C@@H](NC(=O)Cc4cccs4)[C@H]3SC2)cc1`: the Potency is 10.1 µM (active). With `CC[N+](CC)(CCNC(=O)C(=O)NCC[N+](CC)(CC)Cc1ccccc1Cl)Cc1ccccc1Cl`, the “activity, negative = inhibition” value is -14.2%. With `OC[C@@H](O)[C@@H](O[C@@H]1O[C@H](CO)[C@H](O)[C@H](O)[C@H]1O)[C@H](O)[C@@H](O)CO`, the result was inactive.

Turning to `NCCC(O)(P(=O)(O)O)P(=O)(O)O`, the outcome was inactive. For `C/C=C(/C(=C/C)c1ccc(O)cc1)c1ccc(O)cc1`, the “activity, negative = inhibition” value was -24.7%.

As to `CN1CCCC(CC2c3ccccc3Sc3ccccc32)C1` (stereo not drawn), the outcome was inactive. Take `Cc1cc(O)c(C(C)C)cc1Cl`: the outcome was inactive. In the case of `COc1cccc2c1C(=O)c1c(O)c3c(c(O)c1C2=O)C[C@@](O)(C(C)=O)C[C@@H]3O[C@H]1C[C@H](N)[C@H](O)[C@H](C)O1`, the Potency result is “inactive”.

As to `CCN(CC)C(=O)N1CCN(C)CC1`, the “activity, negative = inhibition” value is -18.6%. As to `N[C@H](CO)C(=O)O`, the Potency result was “inactive”. Consider `CC1=C(C(=O)OC(C)C)C(c2cccc([N+](=O)[O-])c2)C(C(=O)OC2CN(C(c3ccccc3)c3ccccc3)C2)=C(N)N1` (stereo not drawn), for which the outcome was inactive. In the case of `OCc1ccccc1O`, the “activity, negative = inhibition” value was 1.84%.

For the molecule `CCCC(=O)Nc1ccc(OCC(O)CNC(C)C)c(C(C)=O)c1` (stereo not drawn), the “activity, negative = inhibition” value is 1.29%. `C=C(CC)C(=O)c1ccc(OCC(=O)O)c(Cl)c1Cl`: the result was inactive. For the molecule `CCOC(=O)[C@H](CCc1ccccc1)N[C@@H](C)C(=O)N1Cc2ccccc2C[C@H]1C(=O)O`, the Potency result is “inactive”. On to `Cc1c2oc3c(C)ccc(C(=O)N[C@@H]4C(=O)N[C@H](C(C)C)C(=O)N5CCC[C@H]5C(=O)N(C)CC(=O)N(C)[C@@H](C(C)C)C(=O)O[C@@H]4C)c3nc-2c(C(=O)N[C@@H]2C(=O)N[C@H](C(C)C)C(=O)N3CCC[C@H]3C(=O)N(C)CC(=O)N(C)[C@@H](C(C)C)C(=O)O[C@@H]2C)c(N)c1=O` (I: T[dV]P[Sar][NMeV] / II: T[dV]P[Sar][NMeV]; ester I:1-I:C, II:1-II:C; linker I:N-II:N via Actinocin(9to1)), for which the “activity, negative = inhibition” value is -1.57%. `CCn1cc(C(=O)O)c(=O)c2cnc(N3CCCC3)nc21`: the activity, negative = inhibition was -13.1% [at 9.52 µM].

Regarding `O=C(O)CNC(=O)c1ccccc1`, the outcome was inactive. Take `CC(C)=CCC1C(=O)N(c2ccccc2)N(c2ccccc2)C1=O`: the result was inactive. Same read-out and setting: in the case of `N[C@@H](CCC(=O)N[C@@H](CS)C(=O)NCC(=O)O)C(=O)O` it was “inactive [at 27.7 µM]”. Consider `CCN(CC)C(=O)/C(C#N)=C/c1cc(O)c(O)c([N+](=O)[O-])c1`, for which the “activity, negative = inhibition” value is 4.14%. Consider `C[C@]12C=CC(=O)C=C1CC[C@@H]1[C@@H]2[C@@H](O)C[C@@]2(C)[C@H]1CC[C@]2(O)C(=O)CO`, for which the Potency result is “inactive”. In the case of `COC(=O)[C@@H]1CC2=CC(=O)CC[C@]2(C)[C@@]23O[C@@H]2C[C@@]2(C)[C@@H](CC[C@@]24CCC(=O)O4)[C@H]13`, the Potency entry is “inactive”. Consider `Oc1ccc(Cl)c2cccnc12`, for which the outcome was inactive. With `O=c1c(-c2ccccc2)c1-c1ccccc1`, the “activity, negative = inhibition” value is -14.8%. `O=c1[nH]c(=O)n([C@H]2C[C@H](O)[C@@H](CO)O2)cc1C(F)(F)F`: the Potency entry was “inactive”.
